KinaseGlo FLuc = Counterscreen for Luciferase (Kinase-Glo TM) Inhibition | Potency, µM (series often up to 38.3 µM), without a hit: at the highest dose activity change, negative = inhibition, most hits filed as inhibitors | Kinase-Glo luciferase, ATP luminescence, 8 min | Luciferin 4-monooxygenase (Photuris pensylvanica), Q27757 | actives 0.28% (n = 200,000); also: nearly all actives have a fitted effect of over 60% in size
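Inhibition of Kinase-Glo luciferase light generation was assessed at 10 uM ATP in pH 7.2 imidazole buffer, with luminescence measured after eight minutes at ambient temperature.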
Lamin A splicing = qHTS Assay for Modulators of Lamin A Splicing | Potency, µM (titrated, usually from 46.1 µM), for the others: at the top dose ratio change, negative = inhibition, hits mostly inhibitors | actives 0.01% (n = 200,000) | HeLa LMNA splicing GFP/RFP minigene ratio, 48 h | AID 1487, 2009; active = well fitted inhibition curve with a large enough effect in the signal ratio, with a control signal flat, not every such curve was filed as active; inconclusive = small, poorly fitted or top-dose-only effect, or effect the other way, or a change in a side signal; the % refers to the signal ratio
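S3 HeLa cells stably expressing lamin A-EGFP splicing minigene plus DsRed2, 600 cells/well, 48 h compound exposure at 37C. Laser-scanning cytometry; analysed as GFP (500-530 nm)/RFP (575-640 nm) total intensity ratio; 0.5% DMSO vehicle.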
HPGD inh = qHTS Assay for Inhibitors of HPGD (15-Hydroxyprostaglandin Dehydrogenase) | 15-hydroxyprostaglandin dehydrogenase [NAD(+)] (Homo sapiens), P15428 | purified HPGD, NADH fluorescence kinetic, PGE2 substrate | Potency, µM, inactives show at the top dose activity change, negative = inhibition, actives largely listed as inhibitors | actives 4.3% (n = 150,000) | AID 894, 2007; active = well fitted inhibition curve with a large enough effect, not every such curve was filed as active; inconclusive = small, poorly fitted or top-dose-only effect, or another doubt; inactive = no such curve, though single readings can be large or run the other way
Target sequence (P15428 whole entry, looked up): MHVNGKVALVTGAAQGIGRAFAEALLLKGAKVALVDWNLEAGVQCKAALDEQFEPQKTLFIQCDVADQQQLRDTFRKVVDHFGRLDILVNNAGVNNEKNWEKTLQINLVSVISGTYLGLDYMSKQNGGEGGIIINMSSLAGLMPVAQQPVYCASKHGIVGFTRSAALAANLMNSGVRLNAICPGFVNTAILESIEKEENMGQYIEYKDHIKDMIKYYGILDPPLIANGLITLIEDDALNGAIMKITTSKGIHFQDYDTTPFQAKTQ
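NADH formation kinetics: reaction with 30 uM PGE2 and 1 mM NAD+ (final), 20 nM enzyme, Tris-HCl pH 8 with Tween 20, after 15 min compound preincubation at room temperature. Fluorescence change, last versus first of five reads.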
ALDH1A1 inh = qHTS Assay for Inhibitors of Aldehyde Dehydrogenase 1 (ALDH1A1). AID 1030, 2008. actives 7.3% (n = 220,000). Aldehyde dehydrogenase 1A1 (Homo sapiens), P00352. Potency, µM (titrated, usually from 75.3 µM), inactives show at the highest dose activity, negative = inhibition, most hits filed as inhibitors. Purified ALDH1A1, NADH fluorescence, propionaldehyde substrate; active = well fitted inhibition curve with a large enough effect, not every such curve was filed as active; inconclusive = small, poorly fitted or top-dose-only effect, or another doubt; inactive = no such curve, though single readings can be large or run the other way;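 also: plate controls were no enzyme wells and a reference inhibitor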
Target sequence (P00352 whole entry, looked up): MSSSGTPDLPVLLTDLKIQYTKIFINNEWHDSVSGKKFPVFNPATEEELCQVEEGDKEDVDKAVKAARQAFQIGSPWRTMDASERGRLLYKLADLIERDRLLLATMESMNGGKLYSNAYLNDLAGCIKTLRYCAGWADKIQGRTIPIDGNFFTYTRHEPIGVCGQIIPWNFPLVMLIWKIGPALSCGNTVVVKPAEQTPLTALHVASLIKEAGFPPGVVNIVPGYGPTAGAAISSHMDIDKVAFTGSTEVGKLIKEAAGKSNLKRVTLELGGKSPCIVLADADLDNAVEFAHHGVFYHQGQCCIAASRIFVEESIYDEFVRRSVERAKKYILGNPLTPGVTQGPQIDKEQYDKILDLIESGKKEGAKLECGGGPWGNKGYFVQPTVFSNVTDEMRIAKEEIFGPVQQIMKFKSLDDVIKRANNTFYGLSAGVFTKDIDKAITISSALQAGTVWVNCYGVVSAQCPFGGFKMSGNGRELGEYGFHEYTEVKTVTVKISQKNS
IMPase Li cell = qHTS Assay for Identifying the Cell-Membrane Permeable IMPase Inhibitors: Potentiation with Lithium; CHO-M1 cells, IP1 TR-FRET (IP-One), carbachol + lithium; Potency, µM (doses to about 59.4 µM), inactives show at the top dose activity, negative = IMPase inhibition, actives largely listed as inhibitors; actives 0.35% (n = 210,000); AID 1457, 2008;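 also: IP1 builds up when IMPase is blocked and the TR-FRET signal falls; plate controls were basal vehicle for no effect and high inhibitor control for full effect; nearly all actives have a fitted effect of over 50% in size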
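Lithium-sensitised IP1 accumulation assay; M1-expressing CHO cells treated 30 min at 37C with compound. Competitive antibody detection by time-resolved FRET followed a 10 min room-temperature lysis step.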
Numbers without * were called inactive; [ ] = dose if it differs, or a comment. This is a sample that favours compounds with a hit; in the whole collection about 9% have one here. Unless noted, calls follow the shape of the dose curve; as a rule, active = well fitted curve in the direction sought with a large enough effect; inconclusive = small, poorly fitted or top-dose-only effect, or another doubt; inactive = no such curve, though single readings can be large; an effect the other way counts as inactive or inconclusive. Unless noted, % is scaled to controls: 0 for no effect and ±100 for the full control effect; potency is read from the fitted curve at half-maximal effect.

How did O=C(c1cc(C(F)(F)F)cc(C(F)(F)F)c1)N1CCC2(CC1)CCN(c1ccncc1)CC2 do in these assays?
KinaseGlo FLuc: -2.1%; HPGD inh: -6.1%; ALDH1A1 inh: 12.6%; IMPase Li cell: 17.4%

Results for CCCn1ccc2c(OCC(=O)Nc3ccc(C(F)(F)F)cc3)cccc2c1=O ?
Lamin A splicing: 11.7%[46 µM]

How did N#Cc1c(/N=C\c2ccc(O)c([N+](=O)[O-])c2)sc2c1CCCC2 do in these assays?
KinaseGlo FLuc: 0.6%; ALDH1A1 inh: 2.51µM*; IMPase Li cell: 20.6%

How did CC(C)=CCN1CCN(Cc2cnc(N3CCCC3)s2)CC1CCO (stereo not drawn) do in these assays?
KinaseGlo FLuc: 2.1%; Lamin A splicing: 1.0%[46 µM]; ALDH1A1 inh: 13.0%; IMPase Li cell: -0.1%

What do the screens show for `CCC(c1nnnn1CC1CCCO1)N(CCCO)Cc1cc2cccc(C)c2[nH]c1=O` (stereo not drawn)?
KinaseGlo FLuc: 1.9%; Lamin A splicing: -6.1%; HPGD inh: -11.0%; ALDH1A1 inh: inconclusive; IMPase Li cell: 20.9%[38.3 µM]

What do the screens show for `COc1ccc(CCNC(=O)C(=O)NCC(c2ccco2)S(=O)(=O)c2ccccc2)cc1` (stereo not drawn)?
Lamin A splicing: 4.0%[46 µM]

Results for O=C(NN=C1C2CC3CC1CC(Cl)(C3)C2)c1cccs1 ?
KinaseGlo FLuc: -1.3%; ALDH1A1 inh: 3.16µM*; IMPase Li cell: 16.3%

Results for CC1CCCO1 (stereo not drawn) ?
HPGD inh: -7.9%; ALDH1A1 inh: -2.1%; IMPase Li cell: 16.9%

How did COc1ccc(C(=S)N2CCOCC2)cc1OS(=O)(=O)c1ccccc1[N+](=O)[O-] do in these assays?
KinaseGlo FLuc: -2.7%; Lamin A splicing: -15.6%; HPGD inh: 31.6µM*; ALDH1A1 inh: 11.2µM*; IMPase Li cell: -7.3%

How did Cc1cc(NC(=O)c2ccc(Cl)cc2Cl)n(CCC#N)n1 do in these assays?
KinaseGlo FLuc: 0.7%; Lamin A splicing: 9.0%[46 µM]; ALDH1A1 inh: -1.2%; IMPase Li cell: -0.8%

What do the screens show for `Cc1csc(NC(=O)c2ccc(N3CCCC3=O)cc2)n1`?
KinaseGlo FLuc: 12.6µM*; Lamin A splicing: 0.9%[46 µM]; ALDH1A1 inh: inconclusive; IMPase Li cell: 6.2%

What do the screens show for `Cc1ccc(O)c(CNc2cccc3cccnc23)c1`?
KinaseGlo FLuc: -1.0%; Lamin A splicing: 1.0%[46 µM]; ALDH1A1 inh: -5.6%; IMPase Li cell: 5.4%

How did CCN(CC(=O)Nc1ccc2c(c1)OCCO2)c1nc(-c2cccnc2)nc2ccccc12 do in these assays?
KinaseGlo FLuc: 0.7%; Lamin A splicing: inconclusive; HPGD inh: -12.5%; ALDH1A1 inh: 1.2%; IMPase Li cell: 17.8%[38.3 µM]

Results for CSc1ccccc1NC(=O)CN1CCN(Cc2ccccc2)CC1 ?
KinaseGlo FLuc: 5.6%; Lamin A splicing: -10.0%[46 µM]; ALDH1A1 inh: -6.5%; IMPase Li cell: -2.4%

How did O=C(Nc1ccc(O)cc1C(=O)O)c1ccc2c(c1)C(=O)N(Cc1ccco1)C2=O do in these assays?
KinaseGlo FLuc: 0.5%; Lamin A splicing: 1.5%; HPGD inh: -13.0%; ALDH1A1 inh: 5.62µM*; IMPase Li cell: 18.7%[38.3 µM]

What do the screens show for `COCCn1c(=O)cnc2cnc(Nc3cccc(OC)c3)nc21`?
Lamin A splicing: inconclusive; ALDH1A1 inh: 11.1%; IMPase Li cell: 5.3%

How did CCOC(=O)c1c(N)sc2c1CCCC2 do in these assays?
KinaseGlo FLuc: -1.7%; Lamin A splicing: 3.1%; HPGD inh: inconclusive; ALDH1A1 inh: 20µM*; IMPase Li cell: -7.2%[38.3 µM]

What do the screens show for `CC(C)N(Cc1ccccc1)C(=S)NC1CCCCC1`?
KinaseGlo FLuc: 6.9%; Lamin A splicing: 1.0%[46 µM]; ALDH1A1 inh: 6.1%; IMPase Li cell: 3.4%

What do the screens show for `Cn1c(C(=O)N2CCN(C(=O)c3ccco3)CC2)cc2c(=O)n3ccccc3nc21`?
KinaseGlo FLuc: -2.2%; Lamin A splicing: 5.1%; HPGD inh: inconclusive; ALDH1A1 inh: inconclusive; IMPase Li cell: 10µM*

How did Nc1ncnc2nc(-c3ccc(C[P+](c4ccccc4)(c4ccccc4)c4ccccc4)cc3)[nH]c12 do in these assays?
KinaseGlo FLuc: -4.9%[7.66 µM]; HPGD inh: -25.2%; ALDH1A1 inh: inconclusive; IMPase Li cell: 18.8%

What do the screens show for `COc1ccc(S(=O)(=O)NCC2CCCN(Cc3ccccc3C)C2)cc1` (stereo not drawn)?
KinaseGlo FLuc: -4.8%; ALDH1A1 inh: -6.2%; IMPase Li cell: 6.7%

How did O=C(CSc1nnc2c3ccccc3c3ccccc3c2n1)Nc1ccccc1F do in these assays?
KinaseGlo FLuc: -6.2%; Lamin A splicing: 4.8%; HPGD inh: -15.8%; ALDH1A1 inh: 8.91µM*; IMPase Li cell: inconclusive

What do the screens show for `Cn1c(-c2cccc(Br)c2)cnc1NCc1cccnc1`?
KinaseGlo FLuc: 2.2%; Lamin A splicing: -13.1%; HPGD inh: -25.0%; ALDH1A1 inh: 11.2µM*; IMPase Li cell: 27.9%[38.3 µM]

How did CCOCCCNC(=O)CSc1nc2nc(C)c(Cc3ccccc3)c(C)n2n1 do in these assays?
KinaseGlo FLuc: 0.5%; Lamin A splicing: 1.9%[46 µM]; ALDH1A1 inh: -0.3%; IMPase Li cell: inconclusive

Results for COc1ccc(-n2c(-c3cccc(OC)c3)nc(=S)c3c2CCCC3)cc1 ?
KinaseGlo FLuc: -2.1%; Lamin A splicing: -1.8%; HPGD inh: -20.3%; ALDH1A1 inh: inconclusive; IMPase Li cell: 7.94µM*

What do the screens show for `CNc1nn(-c2cccc(Cl)c2)nc1N`?
KinaseGlo FLuc: -5.3%; Lamin A splicing: inconclusive; HPGD inh: -17.6%; ALDH1A1 inh: 2µM*; IMPase Li cell: 1.4%[38.3 µM]

Results for O=C(Cn1cnc2c(nnn2Cc2ccc(Cl)cc2)c1=O)OCc1ccccc1 ?
KinaseGlo FLuc: 4.3%; Lamin A splicing: -5.8%; HPGD inh: 12.6µM*; ALDH1A1 inh: 12.6µM*; IMPase Li cell: 6.8%

What do the screens show for `O=C(Cn1nnc(-c2ccccc2)n1)N/N=C/c1ccco1`?
KinaseGlo FLuc: 5.5%; ALDH1A1 inh: -0.5%; IMPase Li cell: -2.0%

What do the screens show for `COc1ccc(/C=C2/N=C(SC3CCOC3=O)N(c3cccc(OC)c3)C2=O)cc1` (stereo not drawn)?
Lamin A splicing: -14.4%; ALDH1A1 inh: 3.55µM*

How did S=C(NCC1CCCO1)N1CCN(c2nc(-c3ccccc3)cs2)CC1 (stereo not drawn) do in these assays?
KinaseGlo FLuc: -7.4%; Lamin A splicing: inconclusive; ALDH1A1 inh: inconclusive; IMPase Li cell: 15.0%

How did Cc1c(Cl)cccc1NC(=S)N(Cc1cccnc1)Cc1ccccc1Cl do in these assays?
KinaseGlo FLuc: 0.1%; Lamin A splicing: inconclusive; ALDH1A1 inh: inconclusive; IMPase Li cell: 5.1%

Compound activity from PubChem.
